# Measured values published in PubChem BioAssay AID1159580 (chemical genetic matrix, 2015).
# Where “and” joins values, the source holds several entries; their conditions need not be identical. Identical values can stand only once. Screen size: about 5,500 compounds; about 2,000 (36%) were called active. About 18% were inconclusive and are not listed. This is one part of the list. Values without a mark were called inactive. No stated cut-off is given here; in the data, active means normalized growth mostly below about 0.91 (no sharp cut-off); inconclusive means no clear call, values can overlap the other calls; inactive means mostly above about 0.92.
# Test: chemical genetic growth profiling, strain panel (AID 1159580);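 further: tested at 20 µM; growth read once vehicle control cultures reached saturation at 30 °C; 1 = growth at the plate median or of vehicle wells; lower values mean less growth of the strain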
# Conditions: S. cerevisiae deletion strains, growth OD
structure (smiles),measurement,setting,value
CC(CCC(=O)O)[C@H]1CCC2C3CC[C@@H]4CC(=O)CC[C@]4(C)C3C=C[C@@]21C (stereo not given in full),normalized growth,"locus YBR021W, strain FUR4, active compounds read low",0.906
same,normalized growth,"locus YBR229C, strain ROT2, active compounds read low",1.03
same,normalized growth,"locus YCL029C, strain bik1, active compounds read low",0.984
same,normalized growth,"locus YDL035C, strain GPR1, active compounds read low",0.832 (active)
same,normalized growth,"locus YDL074C, strain BRE1, active compounds read low",0.992
same,normalized growth,"locus YDL101C, strain DUN1, active compounds read low",1.02
same,normalized growth,"locus YDL185W, strain tfp1, active compounds read low",1.02
same,normalized growth,"locus YDL192W, strain arf1, active compounds read low",1
same,normalized growth,"locus YDR101C, strain arx1, active compounds read low",0.967
same,normalized growth,"locus YDR162C, strain NBP2, active compounds read low",0.999
same,normalized growth,"locus YDR318W, strain mcm21, active compounds read low",0.982
same,normalized growth,"locus YDR388W, active compounds read low",1.01
same,normalized growth,"locus YDR502C, strain sam2, active compounds read low",0.928
same,normalized growth,"locus YEL061C, strain CIN8, active compounds read low",1.03
same,normalized growth,"locus YER110C, active compounds read low",1.05
same,normalized growth,"locus YER155C, strain BEM2, active compounds read low",1.06
same,normalized growth,"locus YER167W, strain BCK2, active compounds read low",1.05
same,normalized growth,"locus YGL078C, strain dbp3, active compounds read low",0.87 (active)
same,normalized growth,"locus YGL086W, strain mad1, active compounds read low",0.971
same,normalized growth,"locus YGL248W, strain PDE1, active compounds read low",0.963
same,normalized growth,"locus YGR078C, strain PAC10, active compounds read low",1.02
same,normalized growth,"locus YGR135W, strain pre9, active compounds read low",0.953
same,normalized growth,"locus YGR229C, strain SMI1, active compounds read low",0.904
same,normalized growth,"locus YGR252W, strain gcn5, active compounds read low",0.779
same,normalized growth,"locus YHR030C, strain SLT2, active compounds read low",1.06 and 0.918
same,normalized growth,"locus YHR079C, strain IRE1 (second series), active compounds read low",1.03
same,normalized growth,"locus YHR079C, strain IRE1, active compounds read low",0.944
same,normalized growth,"locus YHR094C, strain hxt1, active compounds read low",1.03
same,normalized growth,"locus YHR129C, strain ARP1, active compounds read low",1.04
same,normalized growth,"locus YHR200W, strain rpn10, active compounds read low",1.03
same,normalized growth,"locus YIL066C, strain RNR3, active compounds read low",1.02
same,normalized growth,"locus YIL073C, strain SPO22, active compounds read low",0.955
same,normalized growth,"locus YIL125W, strain kgd1, active compounds read low",0.98
same,normalized growth,"locus YIR030C, strain dcg1, active compounds read low",1.02
same,normalized growth,"locus YJL095W, strain BCK1, active compounds read low",0.959 and 0.937
same,normalized growth,"locus YJL134W, strain LCB3, active compounds read low",1.05
same,normalized growth,"locus YJL168C, strain set2, active compounds read low",1.03
same,normalized growth,"locus YJL187C, strain SWE1 (second series), active compounds read low",0.986
same,normalized growth,"locus YJR043C, strain POL32, active compounds read low",0.985
same,normalized growth,"locus YJR066W, strain TOR1, active compounds read low",0.893
same,normalized growth,"locus YKL009W, strain mrt4, active compounds read low",0.809 (active)
same,normalized growth,"locus YKL068W, active compounds read low",1.04
same,normalized growth,"locus YKL085W, strain MDH1 (second series), active compounds read low",1.03
same,normalized growth,"locus YKL085W, strain MDH1, active compounds read low",1.03
same,normalized growth,"locus YKL190W, strain CNB1, active compounds read low",1.04
same,normalized growth,"locus YKR001C, strain vps1, active compounds read low",0.955
same,normalized growth,"locus YLR039C, strain RIC1, active compounds read low",0.953
same,normalized growth,"locus YLR058C, strain SHM2, active compounds read low",1.01
same,normalized growth,"locus YLR102C, strain apc9, active compounds read low",1.03
same,normalized growth,"locus YLR113W, strain HOG1, active compounds read low",0.882
same,normalized growth,"locus YLR262C, strain YPT6, active compounds read low",0.895
same,normalized growth,"locus YLR268W, strain sec22, active compounds read low",0.949
same,normalized growth,"locus YLR330W, strain CHS5, active compounds read low",1.04
same,normalized growth,"locus YLR342W, strain FKS1 (second series), active compounds read low",0.87
same,normalized growth,"locus YLR371W, strain rom2, active compounds read low",1.05
same,normalized growth,"locus YLR418C, strain cdc73, active compounds read low",0.889
same,normalized growth,"locus YML016C, strain PPZ1, active compounds read low",1.04
same,normalized growth,"locus YML032C, strain rad52, active compounds read low",0.959
same,normalized growth,"locus YML124C, strain tub3, active compounds read low",1.04
same,normalized growth,"locus YMR078C, strain ctf18, active compounds read low",1.03
same,normalized growth,"locus YMR223W, strain ubp8, active compounds read low",0.969
same,normalized growth,"locus YMR307W, strain GAS1, active compounds read low",0.875
same,normalized growth,"locus YNL067W, strain RPL9B, active compounds read low",0.971
same,normalized growth,"locus YNL153C, strain GIM3, active compounds read low",0.966
same,normalized growth,"locus YNL183C, strain NPR1, active compounds read low",0.883
same,normalized growth,"locus YNL233W, strain BNI4, active compounds read low",1.02
same,normalized growth,"locus YNL250W, strain rad50, active compounds read low",1
same,normalized growth,"locus YNL271C, strain bni1, active compounds read low",0.992
same,normalized growth,"locus YNL298W, strain CLA4, active compounds read low",0.926
same,normalized growth,"locus YNL307C, strain MCK1, active compounds read low",1.02
same,normalized growth,"locus YNL322C, strain KRE1, active compounds read low",1.04
same,normalized growth,"locus YNR052C, strain pop2, active compounds read low",0.931
same,normalized growth,"locus YOL006C, strain TOP1, active compounds read low",0.944
same,normalized growth,"locus YOL012C, strain htz1",1.95
same,normalized growth,"locus YOL147C, strain pex11, active compounds read low",1.03
same,normalized growth,"locus YOR061W, strain CKA2, active compounds read low",1.01
same,normalized growth,"locus YOR069W, strain VPS5, active compounds read low",1.02
same,normalized growth,"locus YOR136W, strain idh2, active compounds read low",1.03
same,normalized growth,"locus YOR144C, strain elg1, active compounds read low",0.988
same,normalized growth,"locus YOR184W, strain ser1, active compounds read low",0.795 (active)
same,normalized growth,"locus YOR231W, strain MKK1, active compounds read low",0.913
same,normalized growth,"locus YOR316C, strain cot1, active compounds read low",1.03
same,normalized growth,"locus YPL055C, strain LGE1, active compounds read low",1.01
same,normalized growth,"locus YPL241C, strain CIN2, active compounds read low",1.04
same,normalized growth,"locus YPL256C, strain CLN2, active compounds read low",0.963
same,normalized growth,"locus YPR119W, strain clb2, active compounds read low",1.05
same,normalized growth,"locus YPR141C, strain kar3, active compounds read low",1.05
same,normalized growth,"locus YPR163C, strain tif3, active compounds read low",1
same,normalized growth,"locus YPR167C, strain met16, active compounds read low",1.01
same,normalized growth,"strain wtn01, active compounds read low",0.931
